# Compound activity as filed in PubChem BioAssay.
# A selection: hits, their analogues and other compounds. The true share with any hit is near 4.3%.
# dFosB activator: enhances mouse delta FosB homodimer DNA binding. P13346. purified delta FosB, TAMRA-CDK5 oligo fluorescence polarization; percent of positive-control signal above neutral wells. AID 493131. 340,000 compounds, 0.99% hits. activation, % at 25 µM;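 active means mean activation above about 17%, with every replicate also reaching it, limit read from the data, passing the limit was not always enough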
# Target sequence (P13346 whole entry, looked up): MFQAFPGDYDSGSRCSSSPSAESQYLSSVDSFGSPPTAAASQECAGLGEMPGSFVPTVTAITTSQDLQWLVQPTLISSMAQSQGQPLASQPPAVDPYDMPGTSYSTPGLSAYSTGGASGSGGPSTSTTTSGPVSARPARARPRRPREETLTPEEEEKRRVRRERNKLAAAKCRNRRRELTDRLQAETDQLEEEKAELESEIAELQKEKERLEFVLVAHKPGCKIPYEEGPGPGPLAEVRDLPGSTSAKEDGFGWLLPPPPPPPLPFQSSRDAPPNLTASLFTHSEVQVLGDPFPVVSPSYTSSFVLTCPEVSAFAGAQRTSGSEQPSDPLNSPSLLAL
# GRIN3A LBD mod: modulators (binders) of human NR3A ligand-binding domain; NR3A LBD differential scanning fluorimetry, Tm shift; 0% = protein alone, 100% = glycine-bound protein; Tm shift relative to glycine control, % at 25 µM; 340,000 compounds, 2.5% hits;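 active means melting temperature shift of at least 10% of the positive control shift, at one fixed dose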
# CR mimetic SO: yeast age-related superoxide inhibition as caloric restriction mimetic | S. cerevisiae aged cells, superoxide DHE fluorescence; stronger effect = lower value | superoxide response (% of plate mean), % at 10 µM | 330,000 compounds, 0.18% hits | AID 2690;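 active means superoxide response under a set limit, about three screen SD below normal, cut at about 65% in these data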;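 further: yeast aged for seven days with compound at 30 °C before DHE staining; 100% = average MFI of all compound-treated wells on the plate with controls excluded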
# NALP1 inh: blocks the NALP1 inflammasome reconstituted in yeast; S. cerevisiae NALP1/ASC/caspase-1 growth, X-gal OD620, 72 h; inhibition, % at 10 µM; 280,000 compounds, 0.61% hits; AID 2071; in the data active means inhibition mostly above about 24%, no sharp cut-off; inactive means mostly below about 32%
# UBC13 polyUb: blocks human UBC13 polyubiquitin chain formation | P61088 | TR-FRET | inhibition, % at 20 µM | 330,000 compounds, 0.47% hits | AID 485273; in the data active means inhibition above about 45%, passing the limit was not always enough
# Target sequence (P61088 whole entry, looked up): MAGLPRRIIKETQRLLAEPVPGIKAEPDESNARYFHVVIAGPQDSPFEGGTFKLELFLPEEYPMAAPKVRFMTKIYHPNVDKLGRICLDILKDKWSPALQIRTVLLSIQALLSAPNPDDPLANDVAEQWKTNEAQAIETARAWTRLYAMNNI
# * hit, by the source's call; ? = inconclusive; . = no result shown.
SMILES,dFosB activator,GRIN3A LBD mod,CR mimetic SO,NALP1 inh,UBC13 polyUb
O=C1CC(C(=O)Nc2ccc(Br)cc2)S/C(=N\N=C\c2ccco2)N1 (stereo not given),15,1,101,.,-6
CCOC(=O)c1c(N)sc2c1CCC1C(=O)N(C3CCCCC3)C(=O)C21 (stereo not given),2,13*,113,14,-5
CCOc1ccc(C(=O)NN2CCOCC2)cc1,-2,1,102,23,-3
Cc1ccc(C(=O)O/N=C(\N)c2cccc([N+](=O)[O-])c2)cc1,2,13*,93,-40,6
COc1ccc(/C=N/Nc2nc(N)cc(Cl)n2)cc1OC,-4,12*,95,9,22
COc1ccc(-c2cc3ccccc3[nH]2)cc1,-3,14*,86,8,17
COc1ccccc1CNc1nc(-c2cc(C)n(C)c2C)cs1,18*,-11,.,8,.
COc1ccc(Cl)cc1CC=NNC(=O)c1cccc(C)c1O,2,-1,.,.,.
CC(C)(C)c1ccc(C(=O)OC/C(O)=C(\C#N)c2nc3ccccc3s2)cc1,4,17*,109,12,-4
O=C(Nc1ccccc1-c1nnc(SCc2ccc(Cl)cc2)o1)c1ccccc1,7,1,105,21,-4
COc1ccc(C(C)=O)c(Oc2ccc(S(=O)(=O)N3CCOCC3)cn2)c1,-4,-1,87,.,-3
Cc1cn(CC(=O)NCCCN2CCCC2=O)c(=O)[nH]c1=O,-4,0,.,.,.
O=C(O)Cn1cc(CN2CCOCC2)c2ccccc21,-3,0,104,11,7
Cc1ccc(NCCC(=O)c2cccs2)cc1,3,13*,102,7,0
O=C(N=Nc1c(O)[nH]c2ccc(Br)cc12)c1cc(-c2cccc3ccccc23)n[nH]1,-8,16*,100,10,-15
COc1cc(OC)c(NC(=O)c2cncn2-c2ccc(F)cc2)cc1Cl,-8,-2,121,4,-1
CN(Cc1cccc(F)c1)C(=O)c1cccc(S(=O)(=O)N2CCN(Cc3ccccc3)CC2)c1,-6,-3,115,5,13
Cn1cc(CN2CCN(Cc3ccccc3)C(CCO)C2)c(-c2ccccc2)n1 (stereo not given),-17,0,96,11,3
CNc1cc(CSC)nc(SCc2ccc(Cl)cc2Cl)n1,-12,-3,91,33*,9
COc1ccc(Cl)cc1C(=O)NNC(=O)c1[nH]c(C)c(C(C)=O)c1C,-7,15*,84,.,3
CCCCC(=O)Nc1c(C)cc(C)cc1Cl,-1,14*,94,3,-15
Clc1ccc2nc(-c3ccncc3)cc(-c3ccccc3)c2c1,-6,24*,112,19,-12
Cc1ccc(-c2nnn(CC(=O)Nc3nnc(C(C)C)s3)n2)cc1,-3,1,106,37*,0
O=C(Nc1ccc(F)c(Cl)c1)Nc1csc2ccccc12,7,39*,93,.,-1
O=C(Nc1ccc(F)cc1)c1ccc2ncsc2c1,-11,0,91,12,4
SMILES,dFosB activator,GRIN3A LBD mod,CR mimetic SO,NALP1 inh,UBC13 polyUb
O=C(Nc1cccc(S(=O)(=O)N2CCCCC2)c1)c1ccccc1NS(=O)(=O)c1ccc(F)cc1,-1,18*,106,4,24
NS(=O)(=O)c1ccc(NC(=O)COC(=O)c2ccc(S(=O)(=O)N3CCOCC3)cc2)cc1,-2,14*,100,.,10
CCC(=O)Nc1ccc(C(=O)CSc2nc(N)cc(N)n2)cc1,-2,-5,98,.,-13
C=CCn1c(N)c(C(=O)Nc2ccc(C)c(C)c2)c2nc3ccccc3nc21,-8,24*,99,-2,13
CCOc1cccc2sc(N(CCN(C)C)C(=O)c3cc4ccccc4cc3OC)nc12,?,0,113,13,14
CCN(CC(=O)Nc1ccccc1OC)CC(=O)Nc1sccc1C#N,-4,-2,101,4,26
c1ccc(N2CCN(c3ncccn3)CC2)cc1,2,-8,91,26*,3
O=C(NCCC1CCCCN1S(=O)(=O)c1ccc(F)cc1)C(=O)NCCN1CCOCC1 (stereo not given),0,0,89,.,1
O=C(N/C(=C/c1cccc(Br)c1)c1nc(=S)[nH][nH]1)c1ccccc1,-6,22*,90,20,1
COc1ccc2ccccc2c1/C=N/NC(=O)c1nnn(-c2nonc2N)c1C(C)C,9,13*,97,0,-22
COc1ccccc1NC(=O)C1CCN(c2ncccn2)CC1,-2,1,105,25*,-2
Cc1ccc(OCC(=O)Nc2ccc3c(c2)C(=O)NC3=O)c(C)c1,-5,0,96,3,-6
CCCC(=O)Nc1cc2c(cc1C(C)=O)OCCO2,6,-1,109,2,0
O=C(COC(=O)c1ccccc1OCc1ccccc1Cl)NCC1CCCO1 (stereo not given),-17,1,99,.,18
COc1cccc(-c2nc(C(N)=O)c3[nH]c(=O)n(-c4cccc(Cl)c4)c3n2)c1OC,-23,-7,102,.,50*
CC(Sc1nc2ccc(Br)cc2[nH]1)C(=O)O (stereo not given),-1,0,117,8,14
O=C(NNC(=S)Nc1cccc(C(F)(F)F)c1)c1cccc(Cl)c1,9,25*,104,15,-18
Cc1ccc(NC(=O)c2ccc3c(c2)CCN3S(C)(=O)=O)c(C)c1,-1,-2,98,11,-6
O=C(c1ccc(OC2CCN(CCCc3ccccc3)CC2)cc1)N1CCCC1,-7,0,86,19,7
CC(C)[C@H](NC(=O)c1ccccc1F)C(=O)NC1CCCCCCC1,-2,2,114,.,5
Cc1ccc(NC(=S)NCC2CCCO2)cc1 (stereo not given),-10,1,105,33*,4
O=[N+]([O-])c1ccccc1-c1ccc(/C=N/n2cnnc2)o1,2,0,89,14,-26
COc1ccc2nc(C)cc(Nc3ccc(N4CCOCC4)cc3)c2c1,30*,1,92,16,4
O=C(OCC12CC3CC(CC(C3)C1)C2)c1ccc(NCc2cc(O)ccc2O)cc1,-4,12*,.,.,.
Cc1cccc(S(=O)(=O)Nc2nc3ccccc3nc2Nc2ccc3c(c2)OCO3)c1,-7,21*,96,20,-18
CC(C)c1ccc(C2/C(=C(/O)c3ccc(F)cc3)C(=O)C(=O)N2CCCN2CCOCC2)cc1 (stereo not given),-2,0,105,-8,-13
COC(=O)[C@H](Cc1ccccc1)NC(=O)O[C@H]1C(=O)c2ccc(OC)cc2O[C@@H]1c1ccc2c(c1)OCO2,.,2,.,26,7
Cc1cccc(-n2c(SCc3ccc(C#N)cc3)nnc2-c2c[nH]c3ccccc23)c1,-11,-2,92,24,-4
CCOc1cccc(CNCCSc2nnnn2C)c1,-5,-2,101,27*,-9
COCCNC(=S)N(c1ccccc1)C(C)C,-6,0,92,40*,5
